Hit rate of the full screen: of about 1,300 compounds, about 380 (29%) were called active. Another 37% or so got no clear call; they are omitted. The list shows a part of the results. A number with no mark means an inactive call. Calls follow the shape of the dose curve; as a rule, active = well fitted inhibition curve with a large enough effect; inconclusive = small, poorly fitted or top-dose-only effect; inactive = flat fitted curve, though single readings scatter.
Molecular target: Thyrotropin receptor (Homo sapiens) (UniProt P16473)
Test: qHTS for antagonists of the Thyroid Stimulation Hormone Receptor: Hit Validation in Primary Screen; also: nearly all actives have a fitted effect of over 80% in size;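 as to activity change, negative = inhibition: cAMP by competitive HTRF where cellular cAMP lowers the 665 nm FRET signal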
Settings: TSHR-expressing cells, cAMP antagonist mode; series mostly up to 58 µM; activity change, negative = inhibition: at the top concentration
Outline: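 TSHR-expressing cells were pretreated with compound, then stimulated with TSH at EC80 (4nM final) for 2 hours at 37 deg C. Cellular cAMP measured by competitive HTRF (anti-cAMP cryptate, cAMP-d2) after 30 min at room temperature.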
% is scaled to controls: 0 for no effect and ±100 for the full control effect; potency is read from the fitted curve at half-maximal effect.

Chain of Thyrotropin receptor (Homo sapiens) (P16473 whole entry, looked up): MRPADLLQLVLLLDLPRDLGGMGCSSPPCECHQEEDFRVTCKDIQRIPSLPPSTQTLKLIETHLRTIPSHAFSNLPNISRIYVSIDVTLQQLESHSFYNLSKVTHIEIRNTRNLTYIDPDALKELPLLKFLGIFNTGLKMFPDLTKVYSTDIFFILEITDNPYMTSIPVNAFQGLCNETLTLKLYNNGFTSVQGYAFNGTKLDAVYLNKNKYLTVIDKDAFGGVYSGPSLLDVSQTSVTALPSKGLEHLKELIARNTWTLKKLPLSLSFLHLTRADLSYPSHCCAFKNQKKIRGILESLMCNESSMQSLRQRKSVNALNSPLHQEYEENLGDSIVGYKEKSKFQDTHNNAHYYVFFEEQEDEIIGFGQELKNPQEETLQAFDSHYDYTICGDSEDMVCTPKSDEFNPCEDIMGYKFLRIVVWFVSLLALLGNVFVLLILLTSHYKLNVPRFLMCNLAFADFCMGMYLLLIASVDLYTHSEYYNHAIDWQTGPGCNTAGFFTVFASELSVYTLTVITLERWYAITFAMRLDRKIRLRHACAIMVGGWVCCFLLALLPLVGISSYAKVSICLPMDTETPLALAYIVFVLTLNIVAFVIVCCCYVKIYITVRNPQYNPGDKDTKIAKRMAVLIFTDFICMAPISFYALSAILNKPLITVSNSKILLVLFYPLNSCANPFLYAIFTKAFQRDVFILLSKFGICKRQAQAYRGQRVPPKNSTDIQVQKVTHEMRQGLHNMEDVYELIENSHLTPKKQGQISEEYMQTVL

SMILES | Potency | activity change, negative = inhibition [%]
CCN(c1ccccc1)S(=O)(=O)c1ccc(NCC2COc3ccccc3O2)nc1 (stereo unspecified) | – | -10.9
COc1ccc(/C=C2\CC/C(=C\c3ccc(OC)c(OC)c3)C2=O)cc1OC | 19 µM (active) | –
NC(=O)c1cc(S(=O)(=O)NCc2ccc(F)cc2)cs1 | – | -2.42
CCOc1ccc(-c2csc(/C(C#N)=C\c3ccc(O)c([N+](=O)[O-])c3)n2)cc1 | 6.01 µM (active) | –
CCS(=O)(=O)c1ccc(C(=O)Nc2ccccc2)c(Cl)c1Cl | – | -11.7
O=C(Nc1ccccc1C(=O)N1CCN(c2cccc(Cl)c2)CC1)C1=CSCCO1 | – | -14.7
CC(C)(C)NC(=O)C(c1ccc(O)cc1)N(Cc1ccccc1)C(=O)CCC(=O)Nc1nccs1 (stereo unspecified) | – | -6.86
COc1cccc(N2CCN(c3ncnc4c3cnn4-c3ccc(C)cc3C)CC2)c1 | 10.7 µM (active) | –
O=C(NC(=S)Nc1ccc(C(=O)N2CCOCC2)cc1)c1ccc([N+](=O)[O-])cc1 | – | -4.55
N#Cc1cccc(NC(=O)COC(=O)c2cc(S(=O)(=O)Nc3ccccc3Cl)ccc2O)c1 | 12 µM (active) | –
CCOc1ccc(CCNC(=O)c2ccc3c(=O)[nH]c4c(C(=O)NC(C)C)sc(=S)n4c3c2)cc1 | 6.01 µM (active) | –
CCC1CCCCN1S(=O)(=O)c1ccc(NC(=O)c2nc(S(C)(=O)=O)ncc2Cl)cc1 (stereo unspecified) | 9.53 µM (active) | –
Cc1ccc(NC(=S)c2nc3ccccc3s2)cc1 | – | -10.7
CS(=O)c1ccc(-n2c(=O)n(Cc3ccccc3)c(=O)c3[nH]cnc32)cc1 (stereo unspecified) | – | -2.3
Cc1ccc(S(=O)(=O)Nc2ccc(N=Nc3ccc(O)cc3)cc2)cc1 | 30.1 µM (active) | –
COc1cc(OC)c(NC(=O)Cn2cnc3sc(C)c(S(=O)(=O)N4CCOCC4)c3c2=O)cc1Cl | – | -6.91
O=c1cc(C(F)(F)F)[nH]c2c(C(F)(F)F)cccc12 | 2.39 µM (active) | –
CCOC(=O)c1c(S(=O)(=O)NCC(=O)Nc2cccc(C)c2C)c(C)n(C)c1C | – | -1.33
O=C(NC(Nc1nc2ccc([N+](=O)[O-])cc2s1)(C(F)(F)F)C(F)(F)F)c1ccccc1 | 0.953 µM (active) | –
Cc1cc(C)n(C(=O)/C(C#N)=N/Nc2cc(Cl)cc(Cl)c2)n1 | 4.78 µM (active) | –
CSCC[C@H](NC(=O)c1ccc(Cl)c(S(=O)(=O)N2CCCC2)c1)c1nc2ccccc2[nH]1 | – | -4
CCS(=O)(=O)c1ncc(Cl)c(C(=O)Nc2ccc(S(=O)(=O)N(C)c3ccccc3)cc2)n1 | 19 µM (active) | –
CC(C)C1Nc2ccc(C(=O)N3CCN(c4ccccn4)CC3)cc2NC1=O (stereo unspecified) | – | -6.86

SMILES | Potency | activity change, negative = inhibition [%]
O=C(c1ccc(Cl)c(S(=O)(=O)N2CCCCC2)c1)N1CCCC1 | – | -7.26
CC(C)(C)OC(=O)NCCCCCc1cn([C@@H](CO)C(=O)NCCCCCCCCCCC(=O)N2CCN(C(=O)OC(C)(C)C)CC2)nn1 | 16.9 µM (active) | –
O=c1[nH]c(=O)c2nnc(N/N=C/c3ccccc3F)nc2[nH]1 | – | -4.72
CCOc1ccc(CNC(=O)CCCn2nc(CC)n3c(cc4occc43)c2=O)cc1 | – | -19
COc1ccc2cc(/C=C3\SC(=S)NC3=O)c(N3CCOCC3)nc2c1 | 3.38 µM (active) | –
Cc1ccc(S(=O)(=O)N(CC(=O)NCc2ccccn2)c2ccc(Cl)cc2)cc1 | – | -3.4
CCc1nnc(NS(=O)(=O)c2ccc(NC(=O)COc3ccc4ccccc4c3)cc2)s1 | – | -8.82
CCC(=O)NC1=C(Cl)C(=O)C(NC(=O)CC)=C(Cl)C1=O | 30.1 µM (active) | –
CC1CC1C(=O)N1CCN(S(=O)(=O)c2cc(C(F)(F)F)cc(C(F)(F)F)c2)CC1 (stereo unspecified) | 30.1 µM (active) | –
COc1cc(NS(=O)(=O)c2ccc(C)cc2C)cc(OC)c1OC | 37.9 µM (active) | –
Cc1ccc(S(=O)(=O)N2CCCC(C(=O)NC3CCCC3)C2)cc1Cl (stereo unspecified) | – | -6.48
CCCn1nc([N+](=O)[O-])c(C(C#N)c2nc3ccccc3o2)c(Cl)c1=O (stereo unspecified) | 6.01 µM (active) | –
Cc1ccccc1CS(=O)(=O)c1nnc([C@H](Cc2ccccc2)NC(=O)OC(C)(C)C)o1 | 37.9 µM (active) | –
COc1ccc(CCNc2ncnc3c2[nH]c2cc(OC)c(OC)cc23)cc1OC | – | -12.4
O=C(NC1CCOc2ccccc21)c1ccccn1 (stereo unspecified) | – | -1.38
O=C(Nc1ccc(Cl)c(Cl)c1)Nc1ccccc1O | 21.3 µM (active) | –
CS(=O)(=O)c1ccc(N2CCN(c3ccccn3)CC2)c([N+](=O)[O-])c1 | – | -8.56
CCc1ccc(-c2cc(C)no2)cc1S(=O)(=O)N1CCN(c2ccccn2)CC1 | 30.1 µM (active) | –
CCOc1ccc2nc(NC(=O)CS(=O)(=O)c3ccccc3)sc2c1 | – | -7.2
COc1ccc(N2C(=O)NC(NS(=O)(=O)c3ccc(Cl)cc3)(C(F)(F)F)C2=O)cc1 (stereo unspecified) | – | -8.7
COc1cccc(OCC(O)CN2CC(C)CC(C)C2)c1 (stereo unspecified) | – | -4.21
CC(=O)N1c2ccc(S(=O)(=O)NCCC(=O)Nc3ccccc3C)cc2CC1C (stereo unspecified) | – | -0.317
Cc1ccc(S(=O)(=O)NCCNS(=O)(=O)c2ccc(C)cc2)cc1 | – | -7.12
